The text below walks through data of PubChem BioAssay (NCI).

This is part of a sample that, as a whole, favours compounds with a hit. Of some 83,000 tested, about 20% had one in any assay.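 Note: values are percent growth. 100 is the growth of untreated cells, values between 100 and 0 indicate rising inhibition; between -100 and 0 indicates cell death.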 The source made the active and inactive calls. Rule for the calls: active = growth percent below 10; inactive = the rest.

The subject of this test is MDA-MB-468 breast. The experiment in a line: NCI-60 one-dose screen, 48 h (100 = growth as untreated, 0 = no growth, -100 = all killed). The note with it: 10 µM unless noted.
On to `NC1=NC(c2ccc(Cl)cc2)C2=C(N1)/C(=C/c1ccc(Cl)cc1)CCC2` (centres undefined), for which the growth is 62.2% (inactive).

Consider `Cc1c(C(=O)N[C@H](CO)Cc2ccccc2)[nH]c2ccc(Cl)cc2c1=O`, for which the growth is 95.5% (inactive).

Consider `O=C(CCCCl)NNc1nccc(Nc2ccc(S(=O)(=O)Nc3ccncc3)cc2)n1`, for which the growth is 116% (inactive).

Turning to `COc1ccc([C@H]2[C@H](O)C(=O)N2c2cc(OC)c(OC)c(OC)c2)cc1`, the growth was 8.33% (active).

For `COc1cc(C2CC(c3ccc(C)cc3)=NN2C=O)ccc1Oc1ccnc2cc(Cl)ccc12` (centres undefined), the growth is 58.4% (inactive).

On to `Cc1ccncc1C(N)=O`, for which the growth was 93.8% (inactive).

As to `NC(=O)n1c(=O)n(-c2cccc(C(F)(F)F)c2)c(=O)c2cc(-c3ccc(F)cc3F)ccc21`, the growth is -8.88% (active).

On to `COC(=O)CCCCC1=CCC2C(=O)C=C(O)C2C1` (centres undefined), for which the growth was 100% (inactive).

Regarding `COc1ccc(NC(=O)c2cccc(-c3cc(=O)c4c(O)c(OC)c(OC)cc4o3)c2)cc1`, the growth was 84.3% (inactive).

Consider `C=CC(=O)N1CCC[C@H](n2c(=O)n(-c3ccc(Oc4ccccc4)cc3)c3c(N)ncnc32)C1`, for which the growth is 0.223% (active).

Turning to `CC(=O)O[C@H]1C[C@@H]2C(C)(C)C(=O)CC[C@@]2(C)c2ccc(C(C)C)cc21`, the growth was 105% (inactive).

For the compound `C#C[C@]1(O)CC[C@H]2[C@@H]3CC=C4c5sc(Nc6ccncc6)nc5CC[C@]4(C)[C@H]3CC[C@@]21C`, the growth is -26.2% (active).

Consider `O=C1c2nsnc2C(=O)c2c(F)c(F)c(F)c(F)c21`, for which the growth was -50.4% (active).

For `O=C1/C(=C/c2ccc([N+](=O)[O-])s2)Oc2cc(Cl)ccc21`, the growth is -17.8% (active).
